Legend:
[1] = biological target: Fibroblast growth factor receptor 4 (Homo sapiens) (UniProt P22455); conditions: at 1 µM;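 note: reported figure is the averaged percent inhibition of FGFR4, from the GSK PKIS kinase screening panel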
[2] = biological target: Tyrosine-protein kinase Fgr (Homo sapiens) (UniProt P09769); conditions: at 0.1 µM
[3] = biological target: Tyrosine-protein kinase Fgr (Homo sapiens) (UniProt P09769); conditions: at 1 µM
[4] = biological target: Vascular endothelial growth factor receptor 1 (Homo sapiens) (UniProt P17948); conditions: at 0.1 µM
[5] = biological target: Vascular endothelial growth factor receptor 1 (Homo sapiens) (UniProt P17948); conditions: at 1 µM
[6] = biological target: Receptor-type tyrosine-protein kinase FLT3 (Homo sapiens) (UniProt P36888); conditions: at 0.1 µM
[7] = biological target: Receptor-type tyrosine-protein kinase FLT3 (Homo sapiens) (UniProt P36888); conditions: at 1 µM
[8] = test system: T1, Receptor-type tyrosine-protein kinase FLT3 (Homo sapiens), P36888 [D835Y]; conditions: at 0.1 µM
T1 sequence (whole entry): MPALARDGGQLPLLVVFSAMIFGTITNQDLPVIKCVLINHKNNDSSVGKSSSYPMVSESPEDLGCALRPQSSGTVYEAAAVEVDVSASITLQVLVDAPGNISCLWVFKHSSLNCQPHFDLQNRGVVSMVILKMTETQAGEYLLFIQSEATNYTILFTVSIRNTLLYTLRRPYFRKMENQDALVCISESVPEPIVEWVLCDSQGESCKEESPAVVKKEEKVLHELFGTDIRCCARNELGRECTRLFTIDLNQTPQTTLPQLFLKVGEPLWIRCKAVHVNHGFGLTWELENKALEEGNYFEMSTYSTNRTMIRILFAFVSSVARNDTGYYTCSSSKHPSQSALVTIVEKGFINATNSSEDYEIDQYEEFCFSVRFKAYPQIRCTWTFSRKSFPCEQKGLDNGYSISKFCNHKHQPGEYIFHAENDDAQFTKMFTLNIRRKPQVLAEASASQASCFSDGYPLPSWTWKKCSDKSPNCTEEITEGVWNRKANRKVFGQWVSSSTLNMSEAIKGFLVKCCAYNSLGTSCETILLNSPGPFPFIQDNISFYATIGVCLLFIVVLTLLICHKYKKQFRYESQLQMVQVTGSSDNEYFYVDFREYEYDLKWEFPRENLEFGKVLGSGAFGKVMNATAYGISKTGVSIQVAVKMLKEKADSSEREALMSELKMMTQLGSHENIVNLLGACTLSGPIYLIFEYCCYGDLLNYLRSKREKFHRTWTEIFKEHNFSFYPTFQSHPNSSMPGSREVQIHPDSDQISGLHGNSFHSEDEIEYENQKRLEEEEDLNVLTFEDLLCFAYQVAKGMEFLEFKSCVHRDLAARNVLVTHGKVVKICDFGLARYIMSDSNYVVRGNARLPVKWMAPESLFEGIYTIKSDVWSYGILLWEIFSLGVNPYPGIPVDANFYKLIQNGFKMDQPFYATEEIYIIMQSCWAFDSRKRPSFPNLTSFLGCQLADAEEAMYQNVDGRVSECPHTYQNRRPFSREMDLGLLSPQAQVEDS

[9] = biological target: Non-receptor tyrosine-protein kinase TYK2 (Homo sapiens) (UniProt P29597); conditions: at 1 µM;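 note: values are mean percent inhibition of TYK2 kinase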
[10] = biological target: T2, Tyrosine-protein kinase receptor TYRO3 (Homo sapiens) (UniProt Q06418); conditions: at 0.1 µM
T2 sequence (whole entry): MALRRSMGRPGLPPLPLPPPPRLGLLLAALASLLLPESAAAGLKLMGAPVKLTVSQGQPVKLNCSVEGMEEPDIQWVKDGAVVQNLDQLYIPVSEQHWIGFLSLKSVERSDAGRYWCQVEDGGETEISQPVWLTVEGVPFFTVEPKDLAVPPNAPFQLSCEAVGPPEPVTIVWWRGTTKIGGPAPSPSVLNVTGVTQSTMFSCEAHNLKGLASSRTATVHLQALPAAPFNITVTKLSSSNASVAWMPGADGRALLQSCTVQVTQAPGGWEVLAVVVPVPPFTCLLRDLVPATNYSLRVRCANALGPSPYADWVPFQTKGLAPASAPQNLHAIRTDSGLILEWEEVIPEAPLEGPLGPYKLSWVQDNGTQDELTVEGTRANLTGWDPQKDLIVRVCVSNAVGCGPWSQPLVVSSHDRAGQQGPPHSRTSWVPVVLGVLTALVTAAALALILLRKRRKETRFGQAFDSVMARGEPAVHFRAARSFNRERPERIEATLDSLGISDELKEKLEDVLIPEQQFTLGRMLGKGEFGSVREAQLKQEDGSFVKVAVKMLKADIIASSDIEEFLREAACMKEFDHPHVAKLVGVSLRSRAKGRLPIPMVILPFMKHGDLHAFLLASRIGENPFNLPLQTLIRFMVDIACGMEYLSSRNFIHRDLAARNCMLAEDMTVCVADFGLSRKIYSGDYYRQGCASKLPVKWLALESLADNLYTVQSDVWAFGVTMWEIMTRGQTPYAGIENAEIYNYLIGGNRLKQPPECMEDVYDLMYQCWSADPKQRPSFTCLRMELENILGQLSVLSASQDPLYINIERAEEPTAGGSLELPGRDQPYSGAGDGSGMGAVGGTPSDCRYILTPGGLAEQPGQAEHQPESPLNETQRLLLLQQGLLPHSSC

[11] = biological target: T2, Tyrosine-protein kinase receptor TYRO3 (Homo sapiens); conditions: at 1 µM
[12] = biological target: Tyrosine-protein kinase Yes (Homo sapiens) (UniProt P07947); conditions: at 0.1 µM
[13] = biological target: Tyrosine-protein kinase Yes (Homo sapiens) (UniProt P07947); conditions: at 1 µM
[14] = biological target: T3, Tyrosine-protein kinase ZAP-70 (Homo sapiens) (UniProt P43403); conditions: at 0.1 µM
T3 sequence (whole entry): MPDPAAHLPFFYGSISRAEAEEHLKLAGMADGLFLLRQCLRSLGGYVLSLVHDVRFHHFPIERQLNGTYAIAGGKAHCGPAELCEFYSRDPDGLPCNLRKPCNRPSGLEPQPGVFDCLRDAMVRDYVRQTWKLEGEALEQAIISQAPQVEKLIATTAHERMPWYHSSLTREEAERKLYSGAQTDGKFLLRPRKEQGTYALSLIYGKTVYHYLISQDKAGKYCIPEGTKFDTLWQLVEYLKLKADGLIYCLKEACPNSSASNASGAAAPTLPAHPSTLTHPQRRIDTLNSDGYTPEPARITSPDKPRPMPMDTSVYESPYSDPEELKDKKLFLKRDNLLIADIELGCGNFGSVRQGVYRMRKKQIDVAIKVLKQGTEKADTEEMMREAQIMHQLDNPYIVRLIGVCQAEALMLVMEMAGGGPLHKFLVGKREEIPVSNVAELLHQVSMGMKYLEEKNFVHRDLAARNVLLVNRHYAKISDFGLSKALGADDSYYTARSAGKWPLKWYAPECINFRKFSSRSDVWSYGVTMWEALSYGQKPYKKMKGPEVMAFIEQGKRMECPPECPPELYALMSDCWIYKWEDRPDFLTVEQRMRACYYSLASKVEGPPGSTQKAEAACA

[15] = biological target: T3, Tyrosine-protein kinase ZAP-70 (Homo sapiens); conditions: at 1 µM
[16] = biological target: Serine/threonine-protein kinase B-raf (Homo sapiens) (UniProt P15056); conditions: at 0.1 µM
[17] = biological target: Serine/threonine-protein kinase B-raf (Homo sapiens) (UniProt P15056); conditions: at 1 µM
[18] = test system: Serine/threonine-protein kinase B-raf (Homo sapiens), P15056 [V600E]; conditions: at 0.1 µM
[19] = test system: Serine/threonine-protein kinase B-raf (Homo sapiens), P15056 [V600E]; conditions: at 1 µM
[20] = biological target: RAF proto-oncogene serine/threonine-protein kinase (Homo sapiens) (UniProt P04049); conditions: at 0.1 µM;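 note: values are mean CRAF kinase inhibition from profiling of the GSK Published Kinase Inhibitor Set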
Chain of RAF proto-oncogene serine/threonine-protein kinase (Homo sapiens) (P04049 whole entry): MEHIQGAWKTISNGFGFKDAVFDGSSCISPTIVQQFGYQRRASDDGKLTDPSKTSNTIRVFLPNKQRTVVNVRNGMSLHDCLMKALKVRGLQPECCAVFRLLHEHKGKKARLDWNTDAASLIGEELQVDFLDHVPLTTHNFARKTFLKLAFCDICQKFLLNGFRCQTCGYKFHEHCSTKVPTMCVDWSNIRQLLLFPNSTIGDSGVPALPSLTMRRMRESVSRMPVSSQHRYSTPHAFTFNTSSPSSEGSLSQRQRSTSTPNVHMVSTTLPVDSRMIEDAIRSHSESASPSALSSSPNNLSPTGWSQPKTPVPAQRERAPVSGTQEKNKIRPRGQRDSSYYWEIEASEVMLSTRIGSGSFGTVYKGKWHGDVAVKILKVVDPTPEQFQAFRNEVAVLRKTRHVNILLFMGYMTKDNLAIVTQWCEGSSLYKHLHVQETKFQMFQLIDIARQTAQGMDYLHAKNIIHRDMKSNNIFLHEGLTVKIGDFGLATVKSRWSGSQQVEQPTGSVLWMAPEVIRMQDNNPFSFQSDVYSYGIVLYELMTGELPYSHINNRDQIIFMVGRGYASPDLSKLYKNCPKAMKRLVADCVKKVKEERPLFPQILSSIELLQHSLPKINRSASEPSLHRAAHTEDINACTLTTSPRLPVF

Chain of Tyrosine-protein kinase Yes (Homo sapiens) (P07947 2-543 limits assumed): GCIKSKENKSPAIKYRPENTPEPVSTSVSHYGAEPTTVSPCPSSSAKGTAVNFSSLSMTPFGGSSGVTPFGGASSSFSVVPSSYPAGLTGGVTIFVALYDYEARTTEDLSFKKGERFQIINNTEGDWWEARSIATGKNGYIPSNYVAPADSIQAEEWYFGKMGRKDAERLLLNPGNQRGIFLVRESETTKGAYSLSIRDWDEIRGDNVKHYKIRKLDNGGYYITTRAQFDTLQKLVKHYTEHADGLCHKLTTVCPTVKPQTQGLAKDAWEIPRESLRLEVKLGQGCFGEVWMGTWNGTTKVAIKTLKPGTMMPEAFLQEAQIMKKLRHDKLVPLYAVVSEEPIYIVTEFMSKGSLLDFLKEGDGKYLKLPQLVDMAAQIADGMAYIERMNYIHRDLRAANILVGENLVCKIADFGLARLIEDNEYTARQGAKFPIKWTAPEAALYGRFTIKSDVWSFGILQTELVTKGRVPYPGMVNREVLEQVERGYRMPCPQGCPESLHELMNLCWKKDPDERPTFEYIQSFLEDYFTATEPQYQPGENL
Chain of Vascular endothelial growth factor receptor 1 (Homo sapiens) (P17948 whole entry): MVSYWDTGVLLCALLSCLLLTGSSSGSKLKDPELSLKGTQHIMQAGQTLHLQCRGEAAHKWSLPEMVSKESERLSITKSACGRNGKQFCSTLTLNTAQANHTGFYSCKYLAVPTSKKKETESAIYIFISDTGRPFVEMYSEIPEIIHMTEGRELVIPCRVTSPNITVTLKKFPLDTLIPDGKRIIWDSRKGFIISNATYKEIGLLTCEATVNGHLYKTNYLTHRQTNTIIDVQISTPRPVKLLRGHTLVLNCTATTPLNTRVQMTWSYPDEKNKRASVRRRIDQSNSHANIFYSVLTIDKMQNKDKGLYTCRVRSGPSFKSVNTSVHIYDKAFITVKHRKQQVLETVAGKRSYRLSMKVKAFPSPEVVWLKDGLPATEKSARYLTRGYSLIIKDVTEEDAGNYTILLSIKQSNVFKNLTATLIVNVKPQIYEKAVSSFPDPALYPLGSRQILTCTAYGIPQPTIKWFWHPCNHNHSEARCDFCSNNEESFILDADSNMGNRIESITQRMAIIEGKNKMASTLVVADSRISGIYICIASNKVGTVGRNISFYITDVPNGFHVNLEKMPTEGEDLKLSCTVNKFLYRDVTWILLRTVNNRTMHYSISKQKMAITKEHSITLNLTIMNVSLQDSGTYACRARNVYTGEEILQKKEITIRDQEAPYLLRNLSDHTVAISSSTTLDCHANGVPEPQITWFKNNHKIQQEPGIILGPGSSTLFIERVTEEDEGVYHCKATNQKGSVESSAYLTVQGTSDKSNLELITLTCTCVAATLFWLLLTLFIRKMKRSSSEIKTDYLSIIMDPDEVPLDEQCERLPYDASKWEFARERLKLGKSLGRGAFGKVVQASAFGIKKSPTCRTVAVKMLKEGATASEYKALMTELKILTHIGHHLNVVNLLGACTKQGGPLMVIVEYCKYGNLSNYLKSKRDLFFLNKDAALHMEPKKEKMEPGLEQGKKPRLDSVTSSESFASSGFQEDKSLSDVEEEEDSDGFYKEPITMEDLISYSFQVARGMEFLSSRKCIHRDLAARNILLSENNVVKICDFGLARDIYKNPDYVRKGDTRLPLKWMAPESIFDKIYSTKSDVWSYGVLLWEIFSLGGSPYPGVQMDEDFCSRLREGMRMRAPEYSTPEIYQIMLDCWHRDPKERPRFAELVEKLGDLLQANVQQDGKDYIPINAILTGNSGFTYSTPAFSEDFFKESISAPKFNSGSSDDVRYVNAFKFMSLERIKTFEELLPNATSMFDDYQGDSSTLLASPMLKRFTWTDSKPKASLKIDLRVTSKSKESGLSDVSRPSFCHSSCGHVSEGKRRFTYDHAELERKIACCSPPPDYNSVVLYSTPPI
Chain of Non-receptor tyrosine-protein kinase TYK2 (Homo sapiens) (P29597 whole entry): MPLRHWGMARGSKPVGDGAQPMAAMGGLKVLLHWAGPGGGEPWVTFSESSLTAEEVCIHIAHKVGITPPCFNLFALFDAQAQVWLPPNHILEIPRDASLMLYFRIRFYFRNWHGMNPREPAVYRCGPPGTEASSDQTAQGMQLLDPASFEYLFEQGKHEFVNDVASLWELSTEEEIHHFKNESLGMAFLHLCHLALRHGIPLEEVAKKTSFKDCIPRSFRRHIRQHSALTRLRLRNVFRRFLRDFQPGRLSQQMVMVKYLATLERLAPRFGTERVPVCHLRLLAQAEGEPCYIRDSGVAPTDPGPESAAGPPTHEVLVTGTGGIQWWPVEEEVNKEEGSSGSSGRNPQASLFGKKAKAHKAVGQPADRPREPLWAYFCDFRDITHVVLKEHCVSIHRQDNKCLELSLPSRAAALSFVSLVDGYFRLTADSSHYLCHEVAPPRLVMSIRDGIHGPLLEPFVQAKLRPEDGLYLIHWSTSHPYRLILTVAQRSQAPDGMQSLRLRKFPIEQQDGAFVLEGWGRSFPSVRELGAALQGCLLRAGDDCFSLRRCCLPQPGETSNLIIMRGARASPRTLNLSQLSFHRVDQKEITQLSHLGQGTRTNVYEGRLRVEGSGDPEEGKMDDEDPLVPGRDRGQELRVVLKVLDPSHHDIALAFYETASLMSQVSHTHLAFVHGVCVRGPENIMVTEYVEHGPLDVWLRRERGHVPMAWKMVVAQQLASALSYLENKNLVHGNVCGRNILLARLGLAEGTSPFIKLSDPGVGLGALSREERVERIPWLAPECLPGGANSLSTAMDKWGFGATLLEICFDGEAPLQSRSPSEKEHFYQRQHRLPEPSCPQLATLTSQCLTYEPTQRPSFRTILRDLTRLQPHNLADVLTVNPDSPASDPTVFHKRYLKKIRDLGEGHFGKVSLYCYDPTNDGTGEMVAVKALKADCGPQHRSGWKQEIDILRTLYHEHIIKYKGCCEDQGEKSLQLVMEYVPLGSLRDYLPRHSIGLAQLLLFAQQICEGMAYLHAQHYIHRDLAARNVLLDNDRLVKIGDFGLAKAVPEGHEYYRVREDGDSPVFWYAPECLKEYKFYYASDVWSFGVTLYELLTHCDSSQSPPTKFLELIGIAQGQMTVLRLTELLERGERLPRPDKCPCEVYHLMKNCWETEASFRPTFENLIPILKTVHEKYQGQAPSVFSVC
Chain of Tyrosine-protein kinase Fgr (Homo sapiens) (P09769 2-529 limits assumed): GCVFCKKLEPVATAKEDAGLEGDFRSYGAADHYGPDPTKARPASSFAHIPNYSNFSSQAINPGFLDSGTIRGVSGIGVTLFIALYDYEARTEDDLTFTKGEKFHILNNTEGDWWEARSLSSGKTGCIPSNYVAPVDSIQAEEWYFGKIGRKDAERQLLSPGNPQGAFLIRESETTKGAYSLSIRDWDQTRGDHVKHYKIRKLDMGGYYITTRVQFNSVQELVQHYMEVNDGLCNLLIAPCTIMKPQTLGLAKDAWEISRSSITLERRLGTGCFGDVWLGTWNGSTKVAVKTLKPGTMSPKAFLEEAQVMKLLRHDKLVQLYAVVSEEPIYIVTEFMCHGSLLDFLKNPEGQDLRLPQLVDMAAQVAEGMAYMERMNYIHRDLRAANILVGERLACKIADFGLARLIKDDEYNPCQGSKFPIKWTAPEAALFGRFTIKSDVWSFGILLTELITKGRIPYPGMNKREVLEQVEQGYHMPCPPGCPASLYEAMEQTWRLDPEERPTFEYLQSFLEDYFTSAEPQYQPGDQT
Chain of Fibroblast growth factor receptor 4 (Homo sapiens) (P22455 22-802 limits assumed): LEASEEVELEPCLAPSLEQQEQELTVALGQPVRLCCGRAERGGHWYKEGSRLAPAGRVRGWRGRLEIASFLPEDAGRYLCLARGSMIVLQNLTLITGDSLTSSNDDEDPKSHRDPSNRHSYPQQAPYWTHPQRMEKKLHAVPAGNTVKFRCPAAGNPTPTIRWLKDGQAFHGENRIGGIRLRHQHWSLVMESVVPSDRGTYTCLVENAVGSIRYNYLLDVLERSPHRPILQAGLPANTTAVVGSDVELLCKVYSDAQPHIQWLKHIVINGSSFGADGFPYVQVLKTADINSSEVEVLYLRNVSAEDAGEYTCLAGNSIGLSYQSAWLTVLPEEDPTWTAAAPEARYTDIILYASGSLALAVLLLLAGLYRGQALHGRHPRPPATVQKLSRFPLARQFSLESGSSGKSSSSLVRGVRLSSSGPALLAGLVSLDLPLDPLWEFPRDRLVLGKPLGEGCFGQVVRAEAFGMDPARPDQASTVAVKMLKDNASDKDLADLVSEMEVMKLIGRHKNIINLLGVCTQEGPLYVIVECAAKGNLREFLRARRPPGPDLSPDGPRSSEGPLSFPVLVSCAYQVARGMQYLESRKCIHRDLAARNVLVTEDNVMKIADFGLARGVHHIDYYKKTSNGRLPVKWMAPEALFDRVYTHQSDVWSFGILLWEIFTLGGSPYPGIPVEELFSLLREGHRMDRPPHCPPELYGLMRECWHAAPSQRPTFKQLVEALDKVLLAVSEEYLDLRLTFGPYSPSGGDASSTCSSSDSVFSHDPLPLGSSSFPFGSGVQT

Row | SMILES | inhibition [1] [%] | inhibition [2] [%] | inhibition [3] [%] | inhibition [4] [%] | inhibition [5] [%] | inhibition [6] [%] | inhibition [7] [%] | inhibition [8] [%] | inhibition [9] [%] | inhibition [10] [%] | inhibition [11] [%] | inhibition [12] [%] | inhibition [13] [%] | inhibition [14] [%] | inhibition [15] [%] | inhibition [16] [%] | inhibition [17] [%] | inhibition [18] [%] | inhibition [19] [%] | inhibition [20] [%]
1 | COc1cc2ncnc(Nc3ccc4c(cnn4Cc4ccccc4)c3)c2cc1OC | -0.35 | 18.4 | 44.2 | 0.61 | 3.06 | 4.33 | 5.83 | -2.99 | -3.38 | 1.85 | 12.6 | 39.4 | 79.9 | -3.74 | 2.96 | 3.75 | 3.3 | 2.5 | 1.8 | 0.11
2 | NC(=O)c1sc(-n2cnc3ccccc32)cc1OCc1ccccc1Br | 0.92 | 1.44 | 6.14 | -0.01 | 4.57 | 2.74 | 1 | -6.76 | -4.77 | 1.17 | 1.89 | 2.41 | 7.85 | -2.78 | -2.62 | 5.54 | 6.15 | 4.91 | 3.77 | 3.4
3 | CN(C)c1cc2c(Nc3ccc4c(cnn4Cc4ccccc4)c3)ncnc2cn1 | 7.89 | 9.23 | 33.2 | 1.1 | 1.36 | 1.97 | 1.77 | 0.4 | -5.95 | 0.23 | 7.51 | 13.5 | 49.8 | 2.63 | 5.85 | 3.72 | 3.71 | 4.74 | 4.34 | 1.64
4 | CC(C)c1ccc(Nc2nccc(-c3cnn4ncccc34)n2)cc1 | 3.28 | 3.66 | 7.87 | 3.33 | 10.9 | 16.1 | 61.1 | 1.27 | -0.13 | 2.38 | 4.27 | 3.25 | 6.98 | 1.01 | 6.84 | 4.59 | 13.7 | 5.11 | 11.6 | 0.59
5 | NC(=O)c1cccc(Nc2nccc(Nc3cccc(F)c3)n2)c1 | 1.79 | 5.52 | 30 | 1.29 | 16.4 | 3.08 | 16.5 | 1.55 | 32.4 | 10.5 | 57 | 4.5 | 22.5 | -0.99 | 4.21 | 0.82 | 3.59 | 1.61 | 3.25 | 0.33
6 | FC(F)(F)c1ccc(-c2nn3ncccc3c2-c2ccnc(Nc3ccc4c(c3)OCCO4)n2)cc1 | 11.7 | 25.6 | 61.1 | 1.91 | 4.89 | 1.7 | 0.28 | 4.42 | 5.73 | 1.27 | 5.58 | 30 | 83.3 | 5.79 | 5.21 | -1.63 | -1.17 | -1.85 | -1.18 | -0.32
7 | COc1cccc(-n2ncc3c(N/N=C/c4ccc(S(C)(=O)=O)cc4)ncnc32)c1 | -1.16 | 28.5 | 64 | 5.44 | 18.8 | 8.26 | 27.9 | 18.6 | 1.37 | 10.6 | 22.4 | 31.9 | 57.4 | -3.44 | 1.31 | 7.5 | 16.4 | 8.25 | 20.2 | -3.03
8 | Cc1cc(Cl)cc2c1NC(=O)C2=NNc1ccc(S(N)(=O)=O)cc1 | 2.64 | 4.99 | 2.96 | 0.01 | -0.12 | 2.63 | 1.85 | -2.63 | 0.66 | 1.11 | 3.93 | 0.95 | 2.2 | 1.82 | 1.81 | 4.13 | 1.81 | 4.19 | 2.74 | 0.2
9 | Cc1ccc(O)cc1Nc1ccnc2ccc(S(C)(=O)=O)cc12 | 9.15 | 76.2 | 81.8 | 22.2 | 72.6 | 2.73 | 4.94 | -0.25 | 9.66 | 4.42 | 19.1 | 89.3 | 99 | 2.4 | 1.31 | 15.3 | 32.5 | 13.8 | 26 | -4.03
10 | CCS(=O)(=O)c1ccc(OC)c(Nc2nccc(N(C)c3ccc4c(C)n[nH]c4c3)n2)c1 | 11.3 | 23.1 | 61.6 | 60.8 | 91.2 | 6.38 | 6.74 | -7.67 | -2.86 | 1.44 | 7.2 | 29.3 | 73.9 | 0.81 | 2.48 | 6.4 | 8.1 | 5.33 | 5.98 | 1.8
11 | O=C1Nc2ccc(-c3cccnc3)cc2C1=Cc1cc(Br)c(O)c(Br)c1 | 3.07 | 1.1 | 7.55 | 2.53 | 2.06 | 1.83 | 7.91 | 11.8 | 6.13 | 3.07 | 9.95 | 2.64 | 5.79 |  | -8.3 | 8.77 | 18.3 | 8.84 | 18.1 | -2.68
12 | Nc1nccc(C#Cc2cncnc2Nc2ccc(OCc3cccc(F)c3)c(Cl)c2)n1 | -2.31 | 0.12 | 4.81 | 2.06 | 3.36 | 0.89 | 3.87 | 3.95 | -1.09 | 3.02 | 3.66 | -0.62 | 5.85 | 1.97 | 3.29 | 3.49 | 6.72 | 3.75 | 5.29 | -0.89
13 | CCCN1CCCC(c2ccc(Nc3nc(Nc4cc(F)ccc4C(N)=O)c4cc[nH]c4n3)c(OC)c2)C1 (stereo not drawn) | 12.2 | 4.94 | 7.28 | 2.54 | 0.66 | 3.86 | 13.1 | 5.98 | -3.62 | 4.74 | 7.19 | 5.09 | 9.04 | 7.83 | 28.7 | 11.6 | 40.1 | 11.2 | 35.5 | 1.24
14 | O=C(Nc1ccc(Oc2ccc3[nH]c(NC(=O)c4ccco4)nc3c2)cc1)Nc1cc(C(F)(F)F)ccc1F | -2.3 | 1.62 | 9.51 | 23.6 | 78.8 | 15 | 70.7 | 1.75 | -3.76 | 5.34 | 37.4 | 0.93 | 21.9 |  | -9.02 | 4.64 | 60.7 | 3.75 | 72.5 | -0.98
